# In the supplement of paper PMC11732987, “Enantioselective OTUD7B fragment discovery through chemoproteomics screening and high-throughput optimisation” (Communications Chemistry, 2025):
# Values without a mark were called inactive.
# Tests used:
# Assay in all cases: log2 ratio of Biotin-Ahx-Ub-VS probe labelling (fragment/DMSO); higher = less target engagement (more negative = stronger competition), active = hit call of the paper (q ≤ 0.05, log2 ratio ≤ -1)
# Conditions in all cases: compound concentration: 200 uM; treatment time: 3 h
# [1] = molecular target: T1, ALG13 (UniProt Q9NP73)
# T1 sequence (whole entry): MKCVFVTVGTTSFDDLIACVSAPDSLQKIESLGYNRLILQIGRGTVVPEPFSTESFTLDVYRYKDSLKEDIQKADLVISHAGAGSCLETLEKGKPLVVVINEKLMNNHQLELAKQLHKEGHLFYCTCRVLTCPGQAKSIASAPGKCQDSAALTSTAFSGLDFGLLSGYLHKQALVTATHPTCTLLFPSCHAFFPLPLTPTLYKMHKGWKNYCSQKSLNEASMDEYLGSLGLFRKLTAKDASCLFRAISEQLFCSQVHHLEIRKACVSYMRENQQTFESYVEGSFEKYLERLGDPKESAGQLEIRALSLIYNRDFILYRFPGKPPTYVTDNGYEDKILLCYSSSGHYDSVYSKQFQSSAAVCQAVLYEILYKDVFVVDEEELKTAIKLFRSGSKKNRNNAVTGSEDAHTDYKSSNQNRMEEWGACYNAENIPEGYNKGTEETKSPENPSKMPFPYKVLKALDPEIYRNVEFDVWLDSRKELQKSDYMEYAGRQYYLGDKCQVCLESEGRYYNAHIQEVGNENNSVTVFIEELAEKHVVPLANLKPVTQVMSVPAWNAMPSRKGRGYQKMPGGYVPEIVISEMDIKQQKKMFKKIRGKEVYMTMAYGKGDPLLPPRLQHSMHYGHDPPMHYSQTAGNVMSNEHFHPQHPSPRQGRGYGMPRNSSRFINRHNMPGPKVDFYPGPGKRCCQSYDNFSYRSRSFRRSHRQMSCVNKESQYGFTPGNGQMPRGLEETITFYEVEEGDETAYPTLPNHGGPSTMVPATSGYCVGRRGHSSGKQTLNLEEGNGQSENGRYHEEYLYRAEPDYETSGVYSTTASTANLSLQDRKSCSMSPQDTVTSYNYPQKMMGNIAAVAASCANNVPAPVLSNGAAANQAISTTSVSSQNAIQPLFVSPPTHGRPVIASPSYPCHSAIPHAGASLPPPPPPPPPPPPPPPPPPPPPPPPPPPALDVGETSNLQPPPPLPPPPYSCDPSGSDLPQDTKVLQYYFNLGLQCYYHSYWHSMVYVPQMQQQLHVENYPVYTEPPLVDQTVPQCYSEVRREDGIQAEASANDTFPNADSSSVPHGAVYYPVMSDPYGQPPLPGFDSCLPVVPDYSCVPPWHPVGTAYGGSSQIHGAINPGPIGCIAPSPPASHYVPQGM
# Outline: (§1)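 The table lists average log2 ratios of fragment over vehicle, from an unpaired t-test on global-median-normalised Spectronaut label-free quantities. Proteins with ≥2 unique peptides were used. Samples were HEK293T lysate (495 µg) treated in triplicate with fragment at 200 µM or vehicle for 3 h, then with Biotin-Ahx-Ub-VS (0.5 µM final) for 1 h, with labelled DUBs NeutrAvidin-enriched and run by diaPASEF LC-MS/MS.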
# [2] = molecular target: ATXN3 (UniProt P54252)
# Chain of ATXN3 (P54252 whole entry): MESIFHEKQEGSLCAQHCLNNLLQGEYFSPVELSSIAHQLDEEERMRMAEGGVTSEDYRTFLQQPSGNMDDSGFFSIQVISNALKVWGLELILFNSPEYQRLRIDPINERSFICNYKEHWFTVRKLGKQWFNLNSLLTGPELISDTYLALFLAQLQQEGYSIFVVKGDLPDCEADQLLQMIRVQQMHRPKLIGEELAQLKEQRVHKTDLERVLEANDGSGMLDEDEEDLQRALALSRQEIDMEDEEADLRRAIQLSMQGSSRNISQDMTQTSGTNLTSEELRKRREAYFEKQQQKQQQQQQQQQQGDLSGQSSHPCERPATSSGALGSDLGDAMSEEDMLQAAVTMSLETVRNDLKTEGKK
# Outline: as §1
# [3] = molecular target: T2, BAP1 (UniProt Q92560)
# T2 sequence (whole entry): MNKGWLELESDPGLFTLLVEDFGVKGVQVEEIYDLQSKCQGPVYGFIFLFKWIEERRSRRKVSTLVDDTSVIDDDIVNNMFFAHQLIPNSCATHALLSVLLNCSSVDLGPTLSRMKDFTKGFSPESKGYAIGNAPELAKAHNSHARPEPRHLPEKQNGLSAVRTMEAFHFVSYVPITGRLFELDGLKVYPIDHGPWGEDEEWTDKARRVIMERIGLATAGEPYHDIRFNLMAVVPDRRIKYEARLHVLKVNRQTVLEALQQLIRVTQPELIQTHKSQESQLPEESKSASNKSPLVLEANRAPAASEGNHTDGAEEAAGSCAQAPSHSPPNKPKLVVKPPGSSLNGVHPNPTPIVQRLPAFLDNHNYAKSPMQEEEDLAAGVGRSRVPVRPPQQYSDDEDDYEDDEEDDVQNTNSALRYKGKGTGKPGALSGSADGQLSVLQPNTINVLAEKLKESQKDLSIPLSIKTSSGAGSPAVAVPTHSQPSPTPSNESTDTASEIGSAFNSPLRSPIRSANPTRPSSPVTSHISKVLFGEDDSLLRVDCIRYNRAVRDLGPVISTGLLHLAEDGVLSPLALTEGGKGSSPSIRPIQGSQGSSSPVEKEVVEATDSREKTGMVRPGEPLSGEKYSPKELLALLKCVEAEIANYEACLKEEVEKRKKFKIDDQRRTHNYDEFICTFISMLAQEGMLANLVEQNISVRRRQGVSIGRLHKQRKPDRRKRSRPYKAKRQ
# Outline: as §1
# [4] = molecular target: EIF3F (UniProt O00303)
# Chain of EIF3F (O00303 whole entry): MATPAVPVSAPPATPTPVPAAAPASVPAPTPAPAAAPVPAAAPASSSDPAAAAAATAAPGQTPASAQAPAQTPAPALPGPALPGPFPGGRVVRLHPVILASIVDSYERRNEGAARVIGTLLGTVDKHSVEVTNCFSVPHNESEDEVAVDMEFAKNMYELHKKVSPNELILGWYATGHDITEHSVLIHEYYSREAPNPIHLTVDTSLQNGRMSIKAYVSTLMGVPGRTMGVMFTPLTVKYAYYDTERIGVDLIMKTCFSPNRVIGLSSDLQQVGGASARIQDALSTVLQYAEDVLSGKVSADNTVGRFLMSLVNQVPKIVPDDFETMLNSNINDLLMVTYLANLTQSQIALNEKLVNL
# Outline: as §1
# [5] = molecular target: EIF3H (UniProt O15372)
# Chain of EIF3H (O15372 whole entry): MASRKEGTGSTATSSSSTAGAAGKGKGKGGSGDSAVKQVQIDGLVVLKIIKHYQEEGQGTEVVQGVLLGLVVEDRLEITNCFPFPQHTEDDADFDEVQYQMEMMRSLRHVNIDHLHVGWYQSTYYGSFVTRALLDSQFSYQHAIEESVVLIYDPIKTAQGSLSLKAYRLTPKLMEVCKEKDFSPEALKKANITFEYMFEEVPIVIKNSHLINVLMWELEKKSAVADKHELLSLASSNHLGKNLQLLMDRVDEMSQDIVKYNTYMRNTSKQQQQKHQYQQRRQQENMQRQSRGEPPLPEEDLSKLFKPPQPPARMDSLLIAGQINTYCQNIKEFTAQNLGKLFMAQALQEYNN
# Outline: as §1
# [6] = molecular target: T3, FAM105A (UniProt Q9NUU6)
# T3 sequence (whole entry): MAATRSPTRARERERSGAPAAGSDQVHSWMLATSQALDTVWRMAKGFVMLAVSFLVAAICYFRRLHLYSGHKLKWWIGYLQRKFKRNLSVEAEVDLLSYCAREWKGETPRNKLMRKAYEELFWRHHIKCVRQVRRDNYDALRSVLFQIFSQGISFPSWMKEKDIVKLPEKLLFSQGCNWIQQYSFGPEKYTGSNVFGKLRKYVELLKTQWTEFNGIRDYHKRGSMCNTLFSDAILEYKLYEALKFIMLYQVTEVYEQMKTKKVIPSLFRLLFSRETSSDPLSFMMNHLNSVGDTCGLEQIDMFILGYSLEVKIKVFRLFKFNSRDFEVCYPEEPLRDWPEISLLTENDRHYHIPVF
# Outline: as §1
# [7] = molecular target: OTUB1 (UniProt Q96FW1)
# Chain of OTUB1 (Q96FW1 whole entry): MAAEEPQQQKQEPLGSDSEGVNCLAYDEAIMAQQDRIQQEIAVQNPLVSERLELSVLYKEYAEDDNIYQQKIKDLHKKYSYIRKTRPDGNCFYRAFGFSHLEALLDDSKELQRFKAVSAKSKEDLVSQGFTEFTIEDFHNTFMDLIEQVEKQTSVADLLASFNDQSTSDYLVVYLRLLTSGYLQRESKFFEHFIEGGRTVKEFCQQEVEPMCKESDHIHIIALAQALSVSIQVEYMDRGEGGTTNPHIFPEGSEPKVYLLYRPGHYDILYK
# Outline: as §1
# [8] = molecular target: T4, OTUD4 (UniProt Q01804)
# T4 sequence (whole entry): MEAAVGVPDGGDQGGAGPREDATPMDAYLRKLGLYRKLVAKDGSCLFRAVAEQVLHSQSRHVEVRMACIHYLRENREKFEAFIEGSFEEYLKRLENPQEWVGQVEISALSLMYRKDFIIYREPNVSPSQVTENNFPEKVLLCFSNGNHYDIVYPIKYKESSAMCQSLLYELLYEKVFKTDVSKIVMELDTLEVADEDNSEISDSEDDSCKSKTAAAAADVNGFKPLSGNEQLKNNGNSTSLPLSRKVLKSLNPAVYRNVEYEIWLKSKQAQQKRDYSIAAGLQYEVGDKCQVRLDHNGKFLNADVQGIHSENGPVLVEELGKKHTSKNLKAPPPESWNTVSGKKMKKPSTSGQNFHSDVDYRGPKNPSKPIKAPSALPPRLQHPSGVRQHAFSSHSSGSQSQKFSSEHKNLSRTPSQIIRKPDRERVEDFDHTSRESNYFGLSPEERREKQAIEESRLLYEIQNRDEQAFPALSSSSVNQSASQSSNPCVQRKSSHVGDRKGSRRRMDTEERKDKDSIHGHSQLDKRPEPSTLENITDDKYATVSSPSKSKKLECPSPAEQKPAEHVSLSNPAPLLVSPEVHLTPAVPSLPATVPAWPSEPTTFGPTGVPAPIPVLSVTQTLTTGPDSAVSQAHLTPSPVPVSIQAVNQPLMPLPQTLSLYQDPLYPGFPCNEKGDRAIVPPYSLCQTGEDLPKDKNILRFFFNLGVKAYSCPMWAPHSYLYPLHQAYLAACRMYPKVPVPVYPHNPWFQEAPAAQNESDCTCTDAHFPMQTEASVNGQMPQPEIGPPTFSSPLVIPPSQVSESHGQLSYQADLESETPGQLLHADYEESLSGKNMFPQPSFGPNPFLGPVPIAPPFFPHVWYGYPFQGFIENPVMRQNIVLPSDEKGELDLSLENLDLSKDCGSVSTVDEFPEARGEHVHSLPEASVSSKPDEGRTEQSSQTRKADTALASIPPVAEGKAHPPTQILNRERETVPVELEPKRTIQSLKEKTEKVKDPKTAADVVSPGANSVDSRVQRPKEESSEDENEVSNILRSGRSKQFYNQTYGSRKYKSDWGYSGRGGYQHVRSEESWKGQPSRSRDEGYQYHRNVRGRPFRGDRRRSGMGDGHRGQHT
# Outline: as §1
# [9] = molecular target: T5, OTUD5 (UniProt Q96G74)
# T5 sequence (whole entry): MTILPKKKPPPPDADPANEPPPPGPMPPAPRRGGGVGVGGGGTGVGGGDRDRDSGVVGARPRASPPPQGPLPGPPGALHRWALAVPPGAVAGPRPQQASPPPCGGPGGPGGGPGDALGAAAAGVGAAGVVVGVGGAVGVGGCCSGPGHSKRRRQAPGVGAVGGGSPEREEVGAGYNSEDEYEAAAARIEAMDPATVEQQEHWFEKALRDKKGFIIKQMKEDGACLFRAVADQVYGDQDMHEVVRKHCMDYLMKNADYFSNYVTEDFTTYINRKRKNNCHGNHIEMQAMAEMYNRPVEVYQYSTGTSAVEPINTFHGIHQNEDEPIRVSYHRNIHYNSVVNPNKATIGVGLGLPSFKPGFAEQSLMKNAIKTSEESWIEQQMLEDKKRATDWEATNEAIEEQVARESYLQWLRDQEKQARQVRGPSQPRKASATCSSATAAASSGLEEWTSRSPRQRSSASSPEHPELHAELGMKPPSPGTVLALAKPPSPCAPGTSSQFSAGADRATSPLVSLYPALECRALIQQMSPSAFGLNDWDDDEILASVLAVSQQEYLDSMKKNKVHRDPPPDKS
# Outline: as §1
SMILES,log2 ratio of Biotin-Ahx-Ub-VS probe labelling [1],log2 ratio of Biotin-Ahx-Ub-VS probe labelling [2],log2 ratio of Biotin-Ahx-Ub-VS probe labelling [3],log2 ratio of Biotin-Ahx-Ub-VS probe labelling [4],log2 ratio of Biotin-Ahx-Ub-VS probe labelling [5],log2 ratio of Biotin-Ahx-Ub-VS probe labelling [6],log2 ratio of Biotin-Ahx-Ub-VS probe labelling [7],log2 ratio of Biotin-Ahx-Ub-VS probe labelling [8],log2 ratio of Biotin-Ahx-Ub-VS probe labelling [9]
Cl.O=C(CCl)N1CC(c2ccc(Br)cn2)C1,0.23,-0.38,-1.49 (active),-0.158,0.134,0.0979,-0.157,-0.553,-0.45
O=C(O)C1Cc2ccccc2CN1C(=O)CCl (stereo not given),0.144,-0.269,-0.657,-0.182,-0.0826,0.395,-0.323,-0.404,-0.562
CN(Cc1nc2ccccc2[nH]1)C(=O)CCl.Cl,0.0974,-0.483,-0.482,-0.447,0.225,-0.213,-0.189,0.0195,-0.483
O=C(CCl)NCc1ccc(N2CCOCC2)c(F)c1,-0.435,-0.0444,-2.54 (active),-0.139,-0.335,0.388,-0.0261,-0.0414,0.0267
COc1ccc(Cl)cc1NC(=O)CCl,0.166,-0.592,-1.61 (active),-0.594,0.0551,-0.287,-0.497,-0.484,-0.638
N#Cc1cnn(-c2ccccc2)c1NC(=O)CCl,0.0569,-1.2 (active),-4.3 (active),-0.258,0.233,-0.0309,-0.0957,-0.641,-0.526
O=C(CCl)N1CCN2C(=O)CCC2C1 (stereo not given),0.0971,-0.237,-0.591,0.0885,-0.0249,0.154,-0.19,-0.461,-0.499
CC1Cc2ccccc2N1C(=O)CCl (stereo not given),-0.0487,-0.989,-0.55,-0.355,0.0594,-0.0636,-0.626,-0.544,-0.957
NC(=O)C(Cc1ccccc1)NC(=O)CCl (stereo not given),0.0325,-0.279,-2.01 (active),0.127,-0.254,-0.0569,0.128,-0.451,-0.216
O=C(CCl)NCCc1ccc2c(c1)OCCO2,-0.0432,-0.16,-1.7 (active),-0.184,0.186,0.307,-0.173,-0.539,-0.693
NC(=O)C1CCCCN1C(=O)CCl (stereo not given),0.0736,-0.889,-0.748,0.103,0.0122,-0.18,-0.182,-0.464,-0.638
CNC(=O)Cn1cc(NC(=O)CCl)cn1,-0.433,-0.517,-1.67 (active),-0.308,0.0304,-0.125,-0.0242,-0.305,-0.468
O=C(CCl)Nc1ccc(F)cc1Cl,-0.23,-0.598,-3.7 (active),-0.37,0.131,0.0383,-0.452,-0.578,-0.8
C[C@@H](NC(=O)CCl)c1cccc(C#N)c1,0.118,-0.463,-2.8 (active),-0.345,0.144,0.148,-0.229,-0.372,-0.284
COCC1C=CCCN1C(=O)CCl (stereo not given),0.0362,-0.232,-0.527,-0.011,0.276,0.371,0.0515,-0.452,-0.298
